# Assay results reported in PubChem BioAssay AID602376 (Johns Hopkins Ion Channel Center, 2012).
# Results with a measured potency or affinity are listed apart. Records with an inconclusive call do not appear. The source made the active and inactive calls.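 The calls were made as follows: active = raises choline transporter activity at one or more tested doses and gives a fitted dose-response curve; inconclusive = no clear call, values can overlap the other calls; inactive = no choline transporter activation at any dose, or no curve.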
# Molecular target: High affinity choline transporter 1 (Homo sapiens) (UniProt Q9GZV3)
# Sequence (Q9GZV3 whole entry, looked up): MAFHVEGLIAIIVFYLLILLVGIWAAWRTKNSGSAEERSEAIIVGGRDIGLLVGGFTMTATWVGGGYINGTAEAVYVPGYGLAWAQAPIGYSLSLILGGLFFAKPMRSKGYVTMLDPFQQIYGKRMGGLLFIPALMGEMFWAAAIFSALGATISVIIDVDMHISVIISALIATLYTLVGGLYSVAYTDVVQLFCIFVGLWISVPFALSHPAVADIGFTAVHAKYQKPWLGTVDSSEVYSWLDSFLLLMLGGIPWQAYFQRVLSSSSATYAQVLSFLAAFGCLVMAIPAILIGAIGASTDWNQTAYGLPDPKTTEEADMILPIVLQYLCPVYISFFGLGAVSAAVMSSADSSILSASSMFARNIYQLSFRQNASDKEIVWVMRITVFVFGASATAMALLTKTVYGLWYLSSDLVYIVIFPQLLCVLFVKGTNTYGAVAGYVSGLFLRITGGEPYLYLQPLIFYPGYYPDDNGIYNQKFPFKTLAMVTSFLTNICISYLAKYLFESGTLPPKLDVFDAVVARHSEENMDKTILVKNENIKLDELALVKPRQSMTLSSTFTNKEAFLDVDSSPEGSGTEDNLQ
# Assay: human choline transporter potentiators, potency – cell-based, 10-point CRC, membrane potential dye, dose response (AID 602376)
# Settings: HEK293-CHT, choline-induced membrane potential dye, cells express CHT LV-AA mutant; series mostly up to 67 µM; percent activation: at the top concentration
row,Compound,percent activation
1,COc1ccc(C2NCc3ccc4c(c3-n3cccc32)OCO4)cc1O (stereo not drawn),112% (inactive)
2,CCCCCn1c(=O)c(C(=O)NCc2ccncc2)c(O)c2ccccc21,78.3% (inactive)
3,CCCOC(=O)c1ccc(-[n+]2c(-c3ccccc3)cc(-c3ccccc3)cc2-c2ccccc2)cc1,105% (inactive)
